About 79,000 compounds went through this panel and 15% of them were active in at least one assay; those are over-represented in the sample as a whole. Unmarked numbers belong to inactive results. Active and inactive are the calls of the source. Rule as the data show it: active = growth inhibition above about 70%; inactive = the rest.
test: NCI Yeast Anticancer Drug Screen. Data for the mlh1 rad18 strain (AID 175); conditions: S. cerevisiae mlh1 rad18 strain growth inhibition; at 50.0 µM; active compounds read high
Description: Growth inhibition of yeast strains with defined genetic alterations is measured as a screen for potential anti-cancer activity. Selected strains with alterations in DNA damage repair or cell cycle control were exposed to compounds and growth inhibition was measured relative to vehicle treated controls. The strain used in this assay is mlh1 rad18

| Structure (SMILES) | growth inhibition |
| --- | --- |
| NC(=O)C(c1ccccc1)N1CCCC1 (stereo not given) | -0.55% |
| CC1OC(Oc2c(-c3cc(O)c(O)c(O)c3)oc3cc(O)cc(O)c3c2=O)C(O)C(O)C1O (stereo not given) | -13.6% |
| O=[N+]([O-])c1ccc(-n2[nH]nnc2=S)cc1 | 16.1% |
| CC12CC3CC(C(Cl)C(=O)O)(C1)CC(C(Cl)C(=O)O)(C3)C2 (stereo not given) | 46.6% |
| CCOc1cccc(/C=C2\N=C(c3ccccc3)OC2=O)c1 | 10.9% |
| CC(C)c1cc(C(=O)O)c(O)c(C(C)C)c1.CC(C)c1cc(C(=O)O)c(O)c(C(C)C)c1.[Cu] | 54.6% |
| Cn1/c(=N/Sc2nnnn2-c2ccccc2)sc2ccccc21 | 29.9% |
| CCC(=O)CC1CCCC(CC(=O)CC)N1C (stereo not given) | 17.6% |
| CCN(CC)CCN(C)CC(=O)Nc1ccccc1C | 38.4% |
| CCCCCCC(C/C=C\CCCCCCCC(=O)OC)OC(C)=O (stereo not given) | -4.5% |
| Cc1ccc(/C=C2/N=C(N/N=C\c3ccccc3)NC2=O)cc1 | -41.1% |
| C=CC(COC(=O)C(C)(C)OC(C)=O)c1ccc(OC(=O)C(C)C)c(OC)c1 (stereo not given) | -76.1% |
| COc1cc2c(cc1C1COc3cc4occc4cc3C1=O)OCO2 (stereo not given) | -25.6% |
| COC(=O)CCNCc1ccccc1 | 10.4% |
| Cc1cccc(C)c1NC(=S)N(C)C | 4.65% |
| CSc1sc2cc([N+](=O)[O-])ccc2[n+]1C | 55.4% |
| COc1cccc(N2C(=O)CSC2=S)c1 | 46.8% |
| COc1cc(Oc2c(C)c(Cl)c(OC)c(Cl)c2OC)c2c(c1Cl)COC2=O | 22.8% |
| CCCCCCCCCC(O)CC(=O)c1c(O)cccc1O (stereo not given) | 78.7% (active) |
| COC(=O)C/C(=C/C=C1/C(=O)ON=C1C)c1c(C)[nH]oc1=O | -16.9% |

| Structure (SMILES) | growth inhibition |
| --- | --- |
| CCOc1ccc(Br)cc1/C=C1\N=C(c2ccccc2)OC1=O | 1.7% |
| Clc1ccc(C2C3COc4ccccc4C3=NN2c2ccccc2)cc1 (stereo not given) | -13.3% |
| COc1ccc(/C=C(\C#N)c2ccc(Cl)cc2)cc1OC | -1.15% |
| COc1ccc(/C=C2/NC(=S)N=C2Cl)cc1 | -29% |
| CC1=NN(c2ccccc2)C(=O)C1CCC#N (stereo not given) | 31.4% |
| COc1ccc(N=c2ssc(SC)c2-c2ccccc2)cc1 | -0.8% |
| OCc1ccccn1 | 16.7% |
| Cc1ccc(NC(=S)NCCO)cc1 | -13.6% |
| COC(=O)C(=O)C(C(=O)C(=O)Nc1ccccc1C(C)=O)c1nc2ccc(C(=O)c3ccccc3)cc2[nH]c1=O (stereo not given) | 24.5% |
| CCN(CC)C(=O)c1cccnc1 | 18.6% |
| CC1CC(=O)N(N(C)C)C(C#N)(C#N)C1(C#N)C#N (stereo not given) | 80.5% (active) |
| CC(=O)c1cccc(OCc2ccccc2)c1 | 8.4% |
| C=C1C2CCC3C4(C)CCCC(C)(C(=O)O)C4CCC3(C2)C1OC(=O)/C(C)=C/C (stereo not given) | -59.4% |
| C=C1C(=O)OC2/C=C(\CO)CC/C=C(\CO)CC(OC(=O)C(C)C)C12 (stereo not given) | -41.5% |
| O=C(Cc1nc2ccccc2[nH]c1=O)N/N=C/c1ccc2c(c1)CCC2 | -37.4% |
| CCC(C)NCCNCCNC(C)CC (stereo not given) | 0.8% |
| N#C/C(=C/c1ccccc1Cl)C(N)=O | 6.15% |
| COC(=O)C(Cc1nc2ccccc2[nH]c1=O)C(=O)C(=O)Nc1cc(C(F)(F)F)ccc1Cl (stereo not given) | 11.4% |
| Cc1ccc(OC2CC(n3cnc4ncnc(Cl)c43)OC2Oc2ccc(C)cc2)cc1 (stereo not given) | -33.8% |
| C[C@]12CC[C@@H]3c4ccc(OS(N)(=O)=O)cc4CC[C@H]3[C@@H]1CCC2=O | 15.8% |

Source: PubChem BioAssay (NCI)
